Results from PubChem BioAssay AID1159580 (chemical genetic matrix, 2015).
“And” between values parts separate entries of the source, which are not always exact repeats. Equal entries are not always repeated. Hit rate of the full screen: of about 5,500 compounds, about 2,000 (36%) were called active. Not shown: some 18% with an inconclusive outcome. No stated cut-off is given here; in the data, active means normalized growth mostly below about 0.91 (no sharp cut-off); inconclusive means no clear call, values can overlap the other calls; inactive means mostly above about 0.92. The list shows a part of the results.

Assay: chemical genetic growth profiling, strain panel (AID 1159580);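 further: tested at 20 µM; growth read once vehicle control cultures reached saturation at 30 °C; 1 = growth at the plate median or of vehicle wells; lower values mean less growth of the strain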
Conditions: growth OD

Measured: normalized growth

CC1=C(CC(=O)O)c2cc(F)ccc2/C1=C\c1ccc(S(C)=O)cc1 (stereo unspecified)
inactive: S. cerevisiae deletion strains, locus YJR075W, strain HOC1, active compounds read low 1 | S. cerevisiae deletion strains, locus YKL009W, strain mrt4, active compounds read low 0.993 | S. cerevisiae deletion strains, locus YKL068W, active compounds read low 1.01 | S. cerevisiae deletion strains, locus YKL085W, strain MDH1 (second series), active compounds read low 1.02 | S. cerevisiae deletion strains, locus YKL085W, strain MDH1, active compounds read low 1.02 | S. cerevisiae deletion strains, locus YKL160W, strain elf1, active compounds read low 1 | S. cerevisiae deletion strains, locus YKL190W, strain CNB1, active compounds read low 1.01 | S. cerevisiae deletion strains, locus YKR001C, strain vps1, active compounds read low 0.997 | S. cerevisiae deletion strains, locus YKR026C, strain gcn3, active compounds read low 1.01 | S. cerevisiae deletion strains, locus YKR091W, strain srl3, active compounds read low 1.02 | S. cerevisiae deletion strains, locus YLL001W, strain dnm1, active compounds read low 0.998 | S. cerevisiae deletion strains, locus YLL026W, active compounds read low 1.03 | S. cerevisiae deletion strains, locus YLL041C, strain sdh2, active compounds read low 1.02 | S. cerevisiae deletion strains, locus YLR027C, strain aat2, active compounds read low 1.02 | S. cerevisiae deletion strains, locus YLR039C, strain RIC1, active compounds read low 1.01 | S. cerevisiae deletion strains, locus YLR058C, strain SHM2, active compounds read low 1 | S. cerevisiae deletion strains, locus YLR102C, strain apc9, active compounds read low 1.02 | S. cerevisiae deletion strains, locus YLR113W, strain HOG1, active compounds read low 1 | S. cerevisiae deletion strains, locus YLR221C, strain rsa3, active compounds read low 0.999 | S. cerevisiae deletion strains, locus YLR258W, strain gsy2, active compounds read low 1.01 | S. cerevisiae deletion strains, locus YLR262C, strain YPT6 (second series), active compounds read low 1.02 | S. cerevisiae deletion strains, locus YLR262C, strain YPT6, active compounds read low 0.995 | S. cerevisiae deletion strains, locus YLR268W, strain sec22, active compounds read low 1.06 | S. cerevisiae deletion strains, locus YLR320W, strain mms22, active compounds read low 1 | S. cerevisiae deletion strains, locus YLR330W, strain CHS5, active compounds read low 1.01 | S. cerevisiae deletion strains, locus YLR342W, strain FKS1 (second series), active compounds read low 1.02 | S. cerevisiae deletion strains, locus YLR342W, strain FKS1, active compounds read low 0.99 | S. cerevisiae deletion strains, locus YLR357W, strain rsc2, active compounds read low 1.05 | S. cerevisiae deletion strains, locus YLR370C, strain arc18, active compounds read low 1.03 | S. cerevisiae deletion strains, locus YLR371W, strain rom2, active compounds read low 1.03 | S. cerevisiae deletion strains, locus YLR384C, strain iki3, active compounds read low 1.02 | S. cerevisiae deletion strains, locus YLR418C, strain cdc73, active compounds read low 1.02 | S. cerevisiae deletion strains, locus YML016C, strain PPZ1, active compounds read low 1 | S. cerevisiae deletion strains, locus YML032C, strain rad52, active compounds read low 1.03 | S. cerevisiae deletion strains, locus YML120C, strain ndi1, active compounds read low 1.03 | S. cerevisiae deletion strains, locus YML124C, strain tub3, active compounds read low 1.01 | S. cerevisiae deletion strains, locus YMR058W, strain fet3, active compounds read low 1.03 | S. cerevisiae deletion strains, locus YMR078C, strain ctf18, active compounds read low 1.01 | S. cerevisiae deletion strains, locus YMR125W, strain sto1, active compounds read low 1.02 | S. cerevisiae deletion strains, locus YMR129W, active compounds read low 1.02 | S. cerevisiae deletion strains, locus YMR205C, strain PFK2, active compounds read low 1.03 | S. cerevisiae deletion strains, locus YMR223W, strain ubp8, active compounds read low 0.995 | S. cerevisiae deletion strains, locus YMR231W, strain pep5, active compounds read low 1.02 | S. cerevisiae deletion strains, locus YMR263W, strain SAP30, active compounds read low 1.01 | S. cerevisiae deletion strains, locus YMR307W, strain GAS1, active compounds read low 1 and 1.02 | S. cerevisiae deletion strains, locus YNL067W, strain RPL9B, active compounds read low 1.01 | S. cerevisiae deletion strains, locus YNL071W, strain lat1, active compounds read low 1.02 | S. cerevisiae deletion strains, locus YNL128W, strain TEP1, active compounds read low 1.03 | S. cerevisiae deletion strains, locus YNL153C, strain GIM3, active compounds read low 1.01 and 1.06 | S. cerevisiae deletion strains, locus YNL175C, strain NOP13, active compounds read low 1.02 | S. cerevisiae deletion strains, locus YNL183C, strain NPR1, active compounds read low 0.946 | S. cerevisiae deletion strains, locus YNL197C, strain WHI3, active compounds read low 1.02 | S. cerevisiae deletion strains, locus YNL209W, strain ssb2, active compounds read low 1.02 | S. cerevisiae deletion strains, locus YNL224C, strain SQS1, active compounds read low 1.02 | S. cerevisiae deletion strains, locus YNL233W, strain BNI4, active compounds read low 1.01 | S. cerevisiae deletion strains, locus YNL248C, strain rpa49, active compounds read low 1 | S. cerevisiae deletion strains, locus YNL250W, strain rad50, active compounds read low 1.01 | S. cerevisiae deletion strains, locus YNL271C, strain bni1, active compounds read low 1.01 | S. cerevisiae deletion strains, locus YNL298W, strain CLA4, active compounds read low 0.991 | S. cerevisiae deletion strains, locus YNL307C, strain MCK1, active compounds read low 1.03 | S. cerevisiae deletion strains, locus YNL322C, strain KRE1 (second series), active compounds read low 1.02 | S. cerevisiae deletion strains, locus YNL322C, strain KRE1, active compounds read low 1.01 | S. cerevisiae deletion strains, locus YNR049C, strain mso1, active compounds read low 1.03 | S. cerevisiae deletion strains, locus YNR052C, strain pop2, active compounds read low 1.02 | S. cerevisiae deletion strains, locus YOL006C, strain TOP1, active compounds read low 0.99 | S. cerevisiae deletion strains, locus YOL012C, strain htz1 1.13 | S. cerevisiae deletion strains, locus YOL147C, strain pex11, active compounds read low 1.02 | S. cerevisiae deletion strains, locus YOR001W, strain rrp6, active compounds read low 1.04 | S. cerevisiae deletion strains, locus YOR061W, strain CKA2, active compounds read low 1 | S. cerevisiae deletion strains, locus YOR069W, strain VPS5, active compounds read low 1.01 | S. cerevisiae deletion strains, locus YOR070C, strain gyp1, active compounds read low 1.01 | S. cerevisiae deletion strains, locus YOR080W, strain dia2, active compounds read low 1.04 | S. cerevisiae deletion strains, locus YOR083W, strain WHI5 (second series), active compounds read low 1.03 | S. cerevisiae deletion strains, locus YOR083W, strain WHI5, active compounds read low 0.986 | S. cerevisiae deletion strains, locus YOR106W, strain vam3, active compounds read low 1.01 | S. cerevisiae deletion strains, locus YOR136W, strain idh2, active compounds read low 1.01 | S. cerevisiae deletion strains, locus YOR144C, strain elg1, active compounds read low 1.02 | S. cerevisiae deletion strains, locus YOR184W, strain ser1, active compounds read low 1.01 | S. cerevisiae deletion strains, locus YOR231W, strain MKK1, active compounds read low 0.975 | S. cerevisiae deletion strains, locus YOR265W, strain rbl2, active compounds read low 1.02 | S. cerevisiae deletion strains, locus YOR270C, strain vph1, active compounds read low 1.04 | S. cerevisiae deletion strains, locus YOR290C, strain snf2, active compounds read low 1.02 | S. cerevisiae deletion strains, locus YOR316C, strain cot1, active compounds read low 1.02 | S. cerevisiae deletion strains, locus YPL051W, strain arl3, active compounds read low 0.996 | S. cerevisiae deletion strains, locus YPL055C, strain LGE1, active compounds read low 0.98 | S. cerevisiae deletion strains, locus YPL078C, strain atp4, active compounds read low 1.01 | S. cerevisiae deletion strains, locus YPL106C, strain sse1, active compounds read low 1.03 | S. cerevisiae deletion strains, locus YPL240C, strain hsp82, active compounds read low 1.02 | S. cerevisiae deletion strains, locus YPL241C, strain CIN2, active compounds read low 1.01 | S. cerevisiae deletion strains, locus YPL256C, strain CLN2, active compounds read low 0.994 | S. cerevisiae deletion strains, locus YPR119W, strain clb2, active compounds read low 1.02 | S. cerevisiae deletion strains, locus YPR141C, strain kar3, active compounds read low 1.02 | S. cerevisiae deletion strains, locus YPR163C, strain tif3, active compounds read low 1.02 | S. cerevisiae deletion strains, locus YPR167C, strain met16, active compounds read low 1.02 | S. cerevisiae deletion strains, strain wtn01, active compounds read low 1.03 | S. cerevisiae strains, strain wild type, active compounds read low 1.01
